The list is not random: actives were taken first. Their share in the collection is about 3.9%.
CASP6 VEID inh: caspase-6 (human) enzyme inhibition; 350,000 tested, 0.53% active; inhibition, % at 12.5 µM; purified caspase-6, Z-VEID-R110 cleavage fluorescence; P55212;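 active = mean inhibition across replicates at least about 35%, with every replicate also reaching that limit, limit read from the data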
Glyco luc inh: blocks N-linked glycosylation in D54 reporter cells. D54 ERlucT glycosylation luciferase reporter, 24 h; percent of 100 nM tunicamycin response. reporter increase, % at 12.5 µM. 360,000 tested, 0.23% active. AID 588692;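 active = mean luciferase reporter signal, scaled so untreated is 0 and the glycosylation-blocking control 100, at or above a set limit in every replicate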;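 also: luciferase carries N-glycosylation sites so blocking glycosylation raises the light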
CDK5 p35 inh: inhibitors of human CDK5/p35 kinase; inhibition, % at 10 µM; AID 488839; Q00535+Q15078; 330,000 tested, 0.01% active; Recombinant CDK5/p35, ADP-Glo luminescence, 60 min;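 active = highest replicate inhibition of at least 50% and at least 75% of replicates reaching 50%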
NSD2 HMT inh: inhibitors of human histone methyltransferase NSD2 | O96028 | NSD2 peptide methylation, AlphaScreen, 120 min | inhibition, % at 12.5 µM | 310,000 tested, 0.54% active; in the data active = inhibition above about 50%
ALR H2O2 inh: human ALR oxidase inhibition via reduced H2O2; AID 485317; purified ALR, DTT oxidation, H2O2 HRP-luminol luminescence; 290,000 tested, 3.8% active; P55789; inhibition, % (concentration not given with the values);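 active = mean replicate inhibition above about 79%, with every replicate also reaching it, limit read from the data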
SUMO Mot1 rescue: blocks SUMOylation pathway, rescuing yeast Mot1-301 growth. S. cerevisiae Mot1-301 growth rescue, ATP luminescence, 38.5C; percent above DMSO median, 100 means doubled. growth rescue, % at 18.8 µM. 320,000 tested, 1% active;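 active = every valid replicate shows activation above 250% relative to neutral control wells; inactive = the rest, any valid replicate at or below 250%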
Numbers stand for hits; – = inactive; · = no result shown; ! = not active in a repeat.

SMILES	CASP6 VEID inh	Glyco luc inh	CDK5 p35 inh	NSD2 HMT inh	ALR H2O2 inh	SUMO Mot1 rescue
Cc1cc2nc(CS)[nH]c2cc1C	–	–	–	–	99	–
O=C(CCN1CCOCC1)NNC(=S)NC(=O)c1ccccc1	–	–	–	–	98.6	–
CCCCNC(=O)c1ccc(CS(=O)(=O)c2ccc(OC)cc2)o1	–	–	–	·	·	–
CC(=O)NS(=O)(=O)c1ccc(N=c2ssc3c2-c2cc(C)c(C)cc2NC3(C)C)cc1	–	–	–	–	99	–
Cc1cccc(NC(=O)Nc2ccc3c(c2)C(=O)N(C)[C@@H]2CC[C@H](CC(=O)NCc4ccccc4Cl)O[C@@H]2CO3)c1	–	·	·	·	·	·
O=C(C[C@H]1CC[C@@H]2[C@H](COC[C@@H](O)CN2S(=O)(=O)c2cccc(Cl)c2)O1)NC1CCC1	–	·	·	·	·	·
CC(C)(O)c1cn([C@@H]2C[C@@H]3O[C@@H](CO)CC[C@@H]3O[C@@H]2CCc2ccc(-c3ccncc3)cc2)nn1	52	·	·	·	·	·
CCCN(Cc1ccc(N(CC)CC)cc1)CC1CC1	·	–	–	–	98	–
C[C@@H]1CCCCO[C@H](CN(C)C(=O)Nc2ccc3c(c2)OCO3)[C@@H](C)CN([C@H](C)CO)C(=O)c2cc(NC(=O)Nc3ccc(F)cc3)ccc2O1	–	·	·	·	·	·
c1ccc(-c2nnc(-c3ccco3)o2)cc1	·	–	–	·	–	–
COCC(=O)Nc1ccc2c(c1)OC[C@@H](C)N(C(=O)c1ccccc1F)C[C@@H](C)[C@@H](OC)CN(C)C2=O	–	·	·	·	·	·
O=C(/C=C/c1ccc[nH]1)c1ccccc1	–	–	–	–	97.5	–
COc1cc(OC)c2c(c1O)OC(c1ccccc1)CC2=O (configuration not stated)	39.6	–	–	·	–	696.3
C[C@H]1CN([C@@H](C)CO)C(=O)c2cccc(NC(=O)c3ccc(-c4nccs4)cc3)c2O[C@H]1CN(C)S(=O)(=O)c1cccs1	–	·	·	·	·	·
CSCC[C@H](NC(=O)N1CCn2c1nc1ccccc12)C(=O)N1CCCCC1	–	–	–	–	98	–
CCNC(=O)[C@@H]1[C@@H](CO)[C@@H]2Cn3c(ccc(C4=CCCCC4)c3=O)[C@H]1N2Cc1cocn1	–	·	·	·	·	·
Cc1ccc(NCc2nnc(SCC(=O)Nc3ncc(C)s3)n2Cc2ccco2)c(C)c1	·	–	–	–	98	·
N#CCC(=O)Nc1ccc(C(=O)OCC(=O)Nc2cccc3ccccc23)cc1	–	–	·	–	·	·
CCN1CCN(Cc2ccc(NC(=O)c3cc(NC(=O)c4nccnc4N)cc(OC)c3)cc2C(F)(F)F)CC1	–	–	–	·	–	352.9
O=C(O)c1cc(Cl)ccc1-c1ccc(/C=C/c2cc(C(F)(F)F)[nH]c(=O)n2)o1	45	–	–	–	–	–
Cc1ccc(OCC(=O)NNC(=S)NC(=O)c2ccc(Br)o2)c(C)c1	–	·	–	–	98.3	–
COc1ccc2c(c1)N(C)/C(=C/c1cccc[n+]1C)S2	–	–	–	–	97	–
O=C(Cc1ccccc1)N[C@H]1CC[C@@H](CC(=O)N2CCOCC2)O[C@@H]1CO	–	·	·	·	·	·
COc1cccc(NC(=S)NNC(=O)Cn2nc(C(F)F)cc2C(F)F)c1	–	–	–	–	84	–
Oc1ccc(Br)cc1/C=N/n1c(-c2ccccc2)n[nH]c1=S	–	–	–	–	–	–
SMILES	CASP6 VEID inh	Glyco luc inh	CDK5 p35 inh	NSD2 HMT inh	ALR H2O2 inh	SUMO Mot1 rescue
C[C@H]1CN([C@@H](C)CO)C(=O)c2cc(C#CC(C)(C)O)cnc2O[C@@H]1CN(C)Cc1cncnc1	–	·	·	·	·	·
C[C@H]1CCCCO[C@@H](CN(C)C(=O)Nc2ccc3c(c2)OCO3)[C@@H](C)CN([C@@H](C)CO)C(=O)c2cc(NC(=O)c3ccccc3)ccc2O1	–	·	·	·	·	·
O=C(NNC(=S)Nc1ccccc1)c1ccc2ncccc2c1	–	–	–	–	78.3	–
Cc1c(OCC(F)(F)F)ccnc1CS(=O)c1nc2ccccc2[nH]1 (configuration not stated)	–	–	–	·	97	–
N#CCSc1nc2cc(C(=O)N3CCC(C(N)=O)CC3)ccc2c2nc3ccccc3n12	·	–	–	·	98.2	–
O=C(NC(=S)Nc1ccc(CN2CCCCC2)cc1)c1cccc(OCc2ccccc2)c1	–	–	–	–	–	–
Cc1ccc(-c2ccc(CCC(=O)O)n2-c2ccc(C(=O)O)cc2)cc1	–	–	–	–	97	–
CCc1ccc(NC(=O)CSc2nc(=O)n(CCCN3CCOCC3)c3c2CCCC3)cc1	–	–	–	–	98.2	–
CCc1ccc(-c2nc(CS(=O)CC(=O)NCc3cccnc3)c(C)o2)cc1 (configuration not stated)	·	–	–	–	99	–
CCCCn1c(=O)[nH]c(=O)c2c1nc(-c1ccc(C)c([N+](=O)[O-])c1)n2CC	–	–	–	–	96	–
C[C@H]1CN([C@@H](C)CO)S(=O)(=O)c2ccc(-c3cccc(C(=O)N(C)C)c3)cc2O[C@@H]1CN(C)C	–	·	·	·	·	·
CN(C)C(=O)c1ccc(-c2ccc([C@@H]3[C@@H](C#N)N(C(=O)Cc4ccccn4)[C@H]3CO)cc2)cc1	–	·	·	·	·	·
Cc1ccc(Oc2ccc(S(=O)(=O)Nc3ccc(C(=O)O)cc3)cc2)cc1	–	–	–	–	98	–
Cc1c(Cl)cccc1NC(=S)NCCc1ccccn1	–	–	–	–	–	–
Cc1ccc2nc(SCC(=O)Nc3ccc4[nH]c(=O)[nH]c4c3)[nH]c2c1	–	–	–	–	·	·
O=C(CSc1ncnc2ccccc12)Nc1ccc2c(c1)OCCO2	–	–	–	·	95	–
N#C[C@@H]1[C@@H](c2ccccc2-c2cccc(F)c2)[C@H](CO)N1C(=O)C1CCCCC1	–	·	·	·	·	·
CO[C@H]1CN(C)C(=O)c2cc(NC(=O)C3CC3)ccc2OC[C@@H](C)N(C(=O)CN(C)C)C[C@@H]1C	–	·	·	·	·	·
CCN(CC)c1ccc(/C=N/NC(=O)c2ccco2)c(O)c1	–	–	–	–	97	–
CN(C)/C=C1/C=C(c2ccccc2)OC1=O	–	–	–	–	98.7	–
O=c1cc(-c2ccccc2)[nH]n1-c1nc2ccccc2[nH]1	·	40.8	–	–	–	–
CC1=CC(C)(C)N(C(=O)c2ccc(F)cc2)c2cc3c(cc21)OCO3	·	–	–	–	97.9	–
N#C/C(=N\O)c1nc(-c2ccccc2)cs1	·	–	–	–	88.6!	–
Cc1ccc(S(=O)(=O)N(C)C[C@@H]2Oc3c(NC(=O)Nc4ccc(F)cc4)cccc3C(=O)N([C@@H](C)CO)C[C@@H]2C)cc1	–	·	·	·	·	·
CCCOC(=O)c1ccc(NC(=O)CSC2=Nc3ccccc3C3CC=NN23)cc1 (configuration not stated)	–	–	–	·	97.5	–
SMILES	CASP6 VEID inh	Glyco luc inh	CDK5 p35 inh	NSD2 HMT inh	ALR H2O2 inh	SUMO Mot1 rescue
C[C@@H]1CN([C@H](C)CO)C(=O)c2cc(-c3ccccc3F)cnc2O[C@H]1CN(C)Cc1cccc(C(=O)O)c1	–	·	·	·	·	·
COc1ccccc1S(=O)(=O)N[C@H]1C=C[C@H](CC(=O)N2CCN(C)CC2)O[C@@H]1CO	–	·	·	·	·	·
CCOC(=O)C(Cc1ccnc2ccccc12)=NO	–	–	–	–	·	·
C[C@H]1CN([C@@H](C)CO)C(=O)Cc2cc(NS(=O)(=O)c3ccc(Cl)cc3)ccc2O[C@H]1CN(C)C(=O)Nc1ccc(C(F)(F)F)cc1	–	·	·	·	·	·
COc1ccc(N2CCN(CCCNC(=O)C3(S(=O)(=O)c4ccc(Cl)cc4)CC3)CC2)cc1	·	–	–	·	85	–
C[C@H](CO)N1C[C@H](C)[C@@H](CN(C)C)Oc2ncc(C3=CCCC3)cc2C1=O	–	·	·	·	·	·

Screening results from PubChem BioAssay.
